The record followed here is PubChem BioAssay (NCI).

Where “and” joins values, the source holds several entries; their conditions need not be identical. Identical values can stand only once. This is part of a sample that, as a whole, favours compounds with a hit. Of some 79,000 tested, about 15% had one in any assay. More than one record can exist for a structure, and the calls need not agree. Calls of active or inactive are those of the source. No stated cut-off is given here; in the data, active means growth inhibition above about 70%; inactive means the rest.

A short description of assay [1]: NCI Yeast Anticancer Drug Screen. Data for the rad50 strain (AID 155).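 Further: 0% = growth of vehicle-only cultures of the same strain.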 The note with it: S. cerevisiae rad50 strain growth inhibition, stronger effect = higher value. The method, boiled down:
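Genetically altered yeast (DNA repair pathway); compound treatment; growth inhibition vs vehicle ctrl.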

Assay [2] is described as follows: NCI Yeast Anticancer Drug Screen. Data for the mec2-1 strain (AID 157). Particulars: S. cerevisiae mec2-1 strain, stronger effect = higher value. The method, boiled down:
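Cells of the genetically defined mec2-1 yeast strain are incubated with test compound. Inhibition of growth is calculated against vehicle-treated controls.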

Assay [3] in a line: NCI Yeast Anticancer Drug Screen. Data for the sgs1 mgt1 strain (AID 161).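 Further: 0% = growth of cultures given vehicle only.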 Particulars: S. cerevisiae sgs1 mgt1 strain, stronger effect = higher value. The method in brief:
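Read-out: growth inhibition vs vehicle controls. Cells: mutant yeast strain deficient in DNA damage repair.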

A short description of assay [4]: NCI Yeast Anticancer Drug Screen. Data for the cln2 rad14 strain (AID 165).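 Further: 0% = growth equal to vehicle treated cultures.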 The note with it: S. cerevisiae cln2 rad14 strain, stronger effect = higher value. The method in brief:
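The screen exposed genetically defined yeast (cln2 rad14) to test compounds and scored growth inhibition relative to vehicle-treated controls.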

Assay [5] can be described thus: NCI Yeast Anticancer Drug Screen. Data for the bub3 strain (AID 167). The note with it: S. cerevisiae bub3 mutant strain, stronger effect = higher value. The method in brief: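 Yeast carrying a defined mutation is treated with each compound, and growth is compared with that of vehicle-exposed cells to give inhibition.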
A short description of assay [6]: NCI Yeast Anticancer Drug Screen. Data for the mlh1 rad18 strain (AID 175). The note with it: S. cerevisiae mlh1 rad18 strain growth inhibition, stronger effect = higher value. The method in brief:
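Compound-treated yeast growth, normalised to vehicle controls. Strain bears defined DNA repair mutations.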

Where [7] appears, read: at 5.0 µM (retest, dose inferred, filed as 0.5).
Setting [8] is: at 50.0 µM (retest, dose inferred, filed as 5.0).

With `CCOC(=O)c1c[nH]c2c([N+](=O)[O-])cc(OC)cc2c1=O`, the growth inhibition in assay [1] (setting [7]) was -1% (inactive); in assay [1] (setting [8]) it was 32% (inactive); in assay [1] (at 50.0 µM) it was 10.6% (inactive) and 61.4% (inactive); in assay [2] (setting [7]), 2% (inactive); in assay [2] (setting [8]), 21% (inactive); in assay [2] (at 50.0 µM) it was 40.1% (inactive) and 35.2% (inactive). For the same compound, the growth inhibition in assay [3] (setting [7]) is 3% (inactive); in assay [3] (setting [8]) it was 41% (inactive); in assay [3] (at 50.0 µM) it was 36% (inactive) and 16.3% (inactive); in assay [4] (setting [7]), -6% (inactive); in assay [4] (setting [8]), 24% (inactive); in assay [4] (at 50.0 µM), -11.7% (inactive) and -10.1% (inactive). Moreover, the growth inhibition was 2% (inactive) in assay [5] (setting [7]); 46% (inactive) in assay [5] (setting [8]); 18.6% (inactive) and 61% (inactive) in assay [5] (at 50.0 µM); 6% (inactive) in assay [6] (setting [7]); 42% (inactive) in assay [6] (setting [8]); 56.9% (inactive) and 73% (active) in assay [6] (at 50.0 µM).

As to `O=C1c2cccc(O)c2C(=O)c2c(O)cccc21`, the growth inhibition was 67% (inactive) in assay [1] (setting [7]); 73% (active) in assay [1] (setting [8]); 55% (inactive) and 74.8% (active) in assay [1] (at 50.0 µM); 28% (inactive) in assay [2] (setting [7]); 36% (inactive) in assay [2] (setting [8]); 38.1% (inactive) and 42.8% (inactive) in assay [2] (at 50.0 µM). Besides, the growth inhibition was 21% (inactive) in assay [3] (setting [7]); 50% (inactive) in assay [3] (setting [8]); 41.6% (inactive) and 45.6% (inactive) in assay [3] (at 50.0 µM); 18% (inactive) in assay [4] (setting [7]); 25% (inactive) in assay [4] (setting [8]); 44.1% (inactive) and -10.8% (inactive) in assay [4] (at 50.0 µM). In addition, the growth inhibition was 24% (inactive) in assay [5] (setting [7]); 62% (inactive) in assay [5] (setting [8]); 42.6% (inactive) and 39.5% (inactive) in assay [5] (at 50.0 µM); 42% (inactive) in assay [6] (setting [7]); 66% (inactive) in assay [6] (setting [8]); 50.4% (inactive) and 66.1% (inactive) in assay [6] (at 50.0 µM).

As for `NC(=O)N/N=C/c1ccc([N+](=O)[O-])o1`, the growth inhibition is 2% (inactive) in assay [1] (setting [7]); 73% (active) in assay [1] (setting [8]); 32% (inactive) and 46.6% (inactive) in assay [1] (at 50.0 µM); 2% (inactive) in assay [2] (setting [7]); 26% (inactive) in assay [2] (setting [8]); 13.8% (inactive) and 8.3% (inactive) in assay [2] (at 50.0 µM). Further, the growth inhibition is 4% (inactive) in assay [3] (setting [7]); 34% (inactive) in assay [3] (setting [8]); 56.4% (inactive) and 48% (inactive) in assay [3] (at 50.0 µM); 0% (inactive) in assay [4] (setting [7]); 16% (inactive) in assay [4] (setting [8]); 10.1% (inactive) and 26.1% (inactive) in assay [4] (at 50.0 µM). For the same compound, the growth inhibition was -3% (inactive) in assay [5] (setting [7]); 22% (inactive) in assay [5] (setting [8]); 10.6% (inactive) and 51.8% (inactive) in assay [5] (at 50.0 µM); 5% (inactive) in assay [6] (setting [7]); 50% (inactive) in assay [6] (setting [8]); 47.3% (inactive) and 71.3% (active) in assay [6] (at 50.0 µM).

As to `Nc1ccc(Cc2ccc(Br)cc2)cc1`, the growth inhibition was 28% (inactive) in assay [1] (setting [7]); 98% (active) in assay [1] (setting [8]); 99.2% (active) in assay [1] (at 50.0 µM); 12% (inactive) in assay [2] (setting [7]); 99% (active) in assay [2] (setting [8]); 99.3% (active) in assay [2] (at 50.0 µM). Also, the growth inhibition is 1% (inactive) in assay [3] (setting [7]); 99% (active) in assay [3] (setting [8]); 99.3% (active) in assay [3] (at 50.0 µM); 8% (inactive) in assay [4] (setting [7]); 98% (active) in assay [4] (setting [8]); 98.8% (active) in assay [4] (at 50.0 µM). Also, the growth inhibition in assay [5] (setting [7]) was 30% (inactive); in assay [5] (setting [8]), 98% (active); in assay [5] (at 50.0 µM), 98.8% (active); in assay [6] (setting [7]), 30% (inactive); in assay [6] (setting [8]), 98% (active); in assay [6] (at 50.0 µM), 99.2% (active).

Consider `S=c1nc[nH]c2[nH]ccc12`, for which the growth inhibition in assay [1] (setting [7]) is -3% (inactive); in assay [1] (setting [8]) it was -4% (inactive); in assay [1] (at 50.0 µM), 10.1% (inactive); in assay [2] (setting [7]), 2% (inactive); in assay [2] (setting [8]), -3% (inactive); in assay [2] (at 50.0 µM), 0.6% (inactive). For the same compound, the growth inhibition in assay [3] (setting [7]) was 0% (inactive); in assay [3] (setting [8]), -2% (inactive); in assay [3] (at 50.0 µM) it was -2.35% (inactive); in assay [4] (setting [7]), -2% (inactive); in assay [4] (setting [8]), -7% (inactive); in assay [4] (at 50.0 µM), 48% (inactive). In addition, the growth inhibition is -1% (inactive) in assay [5] (setting [7]); -6% (inactive) in assay [5] (setting [8]); -5.4% (inactive) in assay [5] (at 50.0 µM); -1% (inactive) in assay [6] (setting [7]); 0% (inactive) in assay [6] (setting [8]); 2.8% (inactive) in assay [6] (at 50.0 µM).

Turning to `O=C1N(c2ccccc2)C(=O)N1c1ccccc1`, the growth inhibition in assay [1] (setting [7]) is -8% (inactive); in assay [1] (setting [8]), -6% (inactive); in assay [1] (at 50.0 µM), 1.05% (inactive) and 0.3% (inactive); in assay [2] (setting [7]) it was -19% (inactive); in assay [2] (setting [8]) it was -1% (inactive); in assay [2] (at 50.0 µM), 25.6% (inactive) and -2.2% (inactive). The growth inhibition in assay [3] (setting [7]) is -11% (inactive); in assay [3] (setting [8]) it was 3% (inactive); in assay [3] (at 50.0 µM), 43.2% (inactive) and -12.2% (inactive); in assay [4] (setting [7]), 20% (inactive); in assay [4] (setting [8]) it was 17% (inactive); in assay [4] (at 50.0 µM), 0.1% (inactive) and -20.9% (inactive). Further, the growth inhibition in assay [5] (setting [7]) was 14% (inactive); in assay [5] (setting [8]), 17% (inactive); in assay [5] (at 50.0 µM), 22.1% (inactive) and -12.4% (inactive); in assay [6] (setting [7]), -16% (inactive); in assay [6] (setting [8]), -11% (inactive); in assay [6] (at 50.0 µM) it was 28.6% (inactive) and 2.3% (inactive).

Turning to `Cc1cc2c(C(C)C)c(O)c(O)c(C=Nc3ccccc3S)c2c(O)c1-c1c(C)cc2c(C(C)C)c(O)c(O)c(C=Nc3ccccc3S)c2c1O`, the growth inhibition in assay [1] (setting [7]) is -3% (inactive); in assay [1] (setting [8]), 53% (inactive); in assay [1] (at 50.0 µM) it was 36.2% (inactive); in assay [2] (setting [7]), -12% (inactive); in assay [2] (setting [8]) it was 28% (inactive); in assay [2] (at 50.0 µM), 55% (inactive). Besides, the growth inhibition is -4% (inactive) in assay [3] (setting [7]); 4% (inactive) in assay [3] (setting [8]); 57.3% (inactive) in assay [3] (at 50.0 µM); -9% (inactive) in assay [4] (setting [7]); 16% (inactive) in assay [4] (setting [8]); 44.6% (inactive) in assay [4] (at 50.0 µM). In addition, the growth inhibition was -8% (inactive) in assay [5] (setting [7]); 45% (inactive) in assay [5] (setting [8]); 39.5% (inactive) in assay [5] (at 50.0 µM); -5% (inactive) in assay [6] (setting [7]); 66% (inactive) in assay [6] (setting [8]); 53.5% (inactive) in assay [6] (at 50.0 µM).

Turning to `C=C1CCC[C@@H]2[C@@](C)(Cc3cc(O)ccc3O)C(C)CC[C@]12C` (some centres undefined), the growth inhibition in assay [1] (setting [7]) is 16% (inactive); in assay [1] (setting [8]), 97% (active); in assay [1] (at 50.0 µM), 97.5% (active); in assay [2] (setting [7]), 11% (inactive); in assay [2] (setting [8]) it was 97% (active); in assay [2] (at 50.0 µM), 98.2% (active). For the same compound, the growth inhibition in assay [3] (setting [7]) is 25% (inactive); in assay [3] (setting [8]), 98% (active); in assay [3] (at 50.0 µM) it was 97.7% (active); in assay [4] (setting [7]) it was -4% (inactive); in assay [4] (setting [8]) it was 97% (active); in assay [4] (at 50.0 µM), 97.3% (active). The growth inhibition in assay [5] (setting [7]) was 0% (inactive); in assay [5] (setting [8]), 97% (active); in assay [5] (at 50.0 µM) it was 97.8% (active); in assay [6] (setting [7]), 11% (inactive); in assay [6] (setting [8]), 96% (active); in assay [6] (at 50.0 µM), 97.7% (active).
